From PubChem BioAssay
Gli-Sufu antag – Gli-Sufu pathway antagonism; Sufu-KO-LIGHT fibroblasts, Gli luciferase reporter luminescence; inhibition, % at 5 µM; hit rate 0.74% among 340,000; AID 588413;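 active = inhibition above about 55%, limit read from the data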;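 note: 0% = DMSO-treated cells and 100% = wells with medium but no cells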
COUP-TFII inh – NR2F2 (human) inhibition, primary screen; inhibition, % at 8.6 µM; HEK293T NGFI-A luciferase reporter, luminescence; P24468; hit rate 0.7% among 370,000;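 active = inhibition above a per-plate cutoff, mean inhibition of test wells between control levels plus 3 SD, cut at about 38% in these data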;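 note: cells cotransfected with COUP-TFII expression vector driving the NGFI-A reporter; 0% = median of COUP-TF2 test wells and 100% = reporter-only cells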
GalR3 antag – blocks the human galanin receptor 3. hit rate 0.44% among 360,000. AID 651719. HEK293 GalR3-CNG cAMP membrane potential fluorescence; galR3 body fused to GalR1 C-terminus. O60755. inhibition, % at 3 µM;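 active = inhibition above the screen-wide average plus 3 SD, cut at about 13% in these data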;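 note: forskolin and galanin both at EC90 stimulate the cells; cAMP rise reported by CNG channel membrane potential dye signal; 0% = forskolin plus galanin with DMSO and 100% = forskolin alone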
Target sequence (O60755 1-299 limits assumed): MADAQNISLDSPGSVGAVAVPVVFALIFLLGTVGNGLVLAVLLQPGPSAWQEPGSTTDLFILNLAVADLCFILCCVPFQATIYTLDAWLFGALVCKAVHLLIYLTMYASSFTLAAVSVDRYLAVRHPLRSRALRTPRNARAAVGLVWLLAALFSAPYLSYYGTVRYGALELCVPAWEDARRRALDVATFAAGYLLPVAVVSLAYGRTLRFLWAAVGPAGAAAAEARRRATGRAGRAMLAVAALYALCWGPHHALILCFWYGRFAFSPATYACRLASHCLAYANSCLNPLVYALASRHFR
aDG glyco act – increases alpha dystroglycan glycosylation; AID 624168; Pro5-aDG cells, alpha-DG glycosylation AlphaScreen (IIH6); 0% Pro5, 100% B10-LARGE cell signal; activation, % at 10 µM; hit rate 0.22% among 360,000;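 active = activation of at least 8% versus controls, or a plate z-score of at least 8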;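 note: Pro5 are CHO cells carrying HIG-tagged alpha-DG that lacks glycosylation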
Env fusion inh – blocks HIV Env-driven cell-cell fusion | HeLa-JRFL Env/CEM21 cell fusion, luciferase | inhibition, % at 12.3 µM | hit rate 1.1% among 360,000 | AID 651610;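 active = mean replicate inhibition score of at least 50 and every replicate individually at or above 50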;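 note: 0% = plate neutral controls and 100% = maraviroc near 300 nM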
VP16 Luc counter – counter-screen for COUP-TFII antagonists: inhibitors of VP16; hit rate 25% among 2,500; inhibition, % at 8.5 µM; shares compounds with COUP-TFII inh; HEK293 Gal4-VP16 luciferase reporter, luminescence; in the data active = inhibition above about 13%
NR2F2 inh conf – confirmation of human COUP-TFII (NR2F2) inhibitors; HEK293 NGFI-A luciferase reporter, luminescence; inhibition, % at 8.5 µM; hit rate 45% among 2,500; shares compounds with COUP-TFII inh; AID 687008;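 active = mean inhibition over three repeats above a set limit taken from the earlier primary screen, cut at about 38% in these data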;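 note: 100% = cells given the luciferase reporter alone without the COUP-TF2 vector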
* marks the source's active call; other numbers are inactive results; / = no result shown; [ ] = remark or other dose. Compounds with a hit are over-represented: about 2.1% of the library has one in this group of screens.

SMILES	Gli-Sufu antag	COUP-TFII inh	GalR3 antag	aDG glyco act	Env fusion inh	VP16 Luc counter	NR2F2 inh conf
CC1CC(C)CN(CCCNC(=O)c2cc3c(=O)[nH]c4ccccc4c3n2C)C1 (configuration not stated)	31	-14	-8	0	8	/	/
OC(c1ccccc1)(c1ccccc1)C1CCN(CCCOc2cc(F)cc(F)c2)CC1	/	5	-6	/	24	/	/
Cc1cc(C)cc(Oc2ccc(N)cc2)c1	1	51*	-4	0	14	20*	24
CCn1c(-c2ccccc2)csc1=Nc1ccc(S(=O)(=O)O)cc1	-1	15	-5	0	34	/	/
CO[C@@H]1CN(C)C(=O)c2ccc(NS(=O)(=O)c3ccccc3F)cc2OC[C@H](C)NC[C@@H]1C	/	/	/	/	3[16.7 µM]	/	/
CC1CN(S(=O)(=O)c2ccc(C(=O)Nc3nnc(-c4ccco4)o3)cc2)CC(C)O1 (configuration not stated)	-24	4	0	1	-2	/	/
O=C(CCCCCn1c(=S)[nH]c2ccc(N3CCOCC3)cc2c1=O)NCc1ccc2c(c1)OCO2	1	-7	0	0	-7	/	/
O=[N+]([O-])c1cc(CN2CCOCC2)c2cccnc2c1O	-10	/	/	/	/	/	/
O=C(Nc1ccc(F)cc1)Nc1cc(OCC(F)(F)F)cc(OCC(F)(F)F)c1	21	76*	-5	0	70*	17*	79*
N#CCCn1c(-c2nonc2NC(=O)c2ccccc2Cl)nc2ccccc21	17	-14	-5	0	/	/	/
C[C@@H]1CN([C@@H](C)CO)C(=O)c2cc(NS(=O)(=O)c3ccccc3)ccc2O[C@@H](C)CCCCO[C@@H]1CN(C)C	/	/	/	/	-3[16.7 µM]	/	/
Cc1cc(N(CCO)CCO)nc(-n2nc(C)cc2C)n1	-1	-8	5	0	/	/	/
O=c1c(Cl)c(N2CCCCC2)cnn1-c1nc2ccccc2[nH]1	25	56*	0	0	-39	-40	-15
COc1ccc(CCN(Cc2cccs2)S(=O)(=O)c2ccc(F)cc2)cc1OC	/	47*	/	/	/	4	14
CC(=NNc1ccc2ccccc2n1)c1ccccn1	/	59*	-9	/	110*	34*	74*
COc1ccc(-c2csc(NC(=O)C3CCN(c4ncnc5sc(C)c(C)c45)CC3)n2)cc1OC	72*	56*	-2	2	/	12	87*
CC(=O)c1c(C)[nH]c(C(=O)OCC(=O)Nc2ccc(Cl)c(S(=O)(=O)N(C)C)c2)c1C	19	45*	-7	0	79*	-3	14
O=C(NCCN1CCC(Cc2ccccc2)CC1)C1CCCN(S(=O)(=O)c2cccs2)C1 (configuration not stated)	/	47*	/	/	/	-1	6
C[C@@H]1CN([C@H](C)CO)C(=O)c2cc(NC(=O)Nc3ccc4c(c3)OCO4)ccc2O[C@@H](C)CCCCO[C@H]1CN(C)Cc1ccc2c(c1)OCO2	/	/	/	/	1[16.7 µM]	/	/
Cn1c2ccccc2c(=O)c2cc(C#CC3(O)CCCCC3)ccc21	-2	45*	-5	1	-65	-67	38*
N=c1c2c(n(Cc3ccccc3)c3c1CCC3)CCC2	-4	41*	-2	0	/	9	37
COc1ccc(S(=O)(=O)Nc2cccc3c2O[C@@H](CN(C)C(=O)Nc2ccc4c(c2)OCO4)[C@@H](C)CN([C@@H](C)CO)C3=O)cc1	/	/	/	/	3[16.7 µM]	/	/
CC1CCN(c2ccc(-c3cccc(NC(=O)C(F)(F)F)c3)nn2)CC1	44	41*	-8	0	80*	-1	33
O=C(Nc1ccc(S(=O)(=O)N2CCCC2)cc1)c1ccc(OCC2CCCO2)cc1 (configuration not stated)	2	38*	-1	1	11	-2	17
COc1ccc(NC(=O)Cn2cc(C(C)=O)c3ccccc32)cc1	44	48*	-6	0	39	-1	21
SMILES	Gli-Sufu antag	COUP-TFII inh	GalR3 antag	aDG glyco act	Env fusion inh	VP16 Luc counter	NR2F2 inh conf
CC(C)(C)NCC(=Cc1ccccc1)C(=O)c1ccccc1	17	72*	-1	0	-408	48*	80*
O=[N+]([O-])c1ccc(CN2CCN(c3ccc([N+](=O)[O-])cc3)CC2)cc1	20	40*	-13	1	22	4	20
Nc1ccc(-c2nc3ccc(C(=O)O)cc3s2)cc1	-36	42*	2	0	69*	-96	-24
CCOC(=O)c1ccc(NC(=O)C2CCCN(S(=O)(=O)c3ccc(F)cc3)C2)cc1 (configuration not stated)	0	64*	0	0	8	-2	17
Oc1cccc2ccc(Nc3ccccn3)nc12	15	39*	-6	1	60*	-2	29
CC1=CC(=O)N(c2ccc(C)cc2)C1c1ccc(Cl)cc1 (configuration not stated)	1	-8	-4	0	2	/	/
O=C(C1CCN(c2ncnc3c2nc2n3CCCCC2)CC1)N1CCN(c2cccc(Cl)c2)CC1	56*	50*	-8	1	2	0	23
Cc1nn(-c2ccccc2)c(C)c1C(=O)OC(C)C(=O)NC1CCCCC1C (configuration not stated)	5	39*	-3	0	/	1	21
COc1ccc(NC(=O)Nc2cccc3c2O[C@H](CN(C)CC2CC2)[C@@H](C)CN([C@@H](C)CO)C3=O)cc1	/	/	/	/	-11[16.7 µM]	/	/
N#Cc1ccccc1N1CCN(C(=O)C2CCN(c3ncnc4c3sc3cccc(F)c34)CC2)CC1	/	58*	/	/	/	-8	28
C[C@@H]1CCCCO[C@@H](CN(C)C(=O)C2CCCCC2)[C@@H](C)CN([C@@H](C)CO)C(=O)c2cc(NC(=O)Cc3ccccc3)ccc2O1	/	/	/	/	-23[16.7 µM]	/	/
C[C@H]1CN([C@@H](C)CO)C(=O)Cc2cc(NC(=O)Nc3ccc(C(F)(F)F)cc3)ccc2O[C@H]1CN(C)Cc1ccccc1	/	/	/	/	21[16.7 µM]	/	/
CCn1c(Cl)c(C=O)s/c1=N\S(=O)(=O)c1ccccc1	2	51*	0	0	-43	48*	36
O=C(CN1C(=O)C(c2ccc(F)cc2)=NC12CCCC2)Nc1ccc(F)cc1	41	39*	/	0	32	-5	28
CCN1/C(=C/c2ccc3cc(C)ccc3[n+]2C)Sc2ccc3sccc3c21	86*	38*	-2	1	61*	5	12
C[C@@H]1CN([C@H](C)CO)C(=O)c2cc(NC(=O)Nc3ccc4c(c3)OCO4)ccc2O[C@H]1CN(C)S(=O)(=O)c1ccccc1	/	/	/	/	-2[16.7 µM]	/	/
COc1cccc(-c2cnc3c(c2)C(=O)N([C@@H](C)CO)C[C@@H](C)[C@@H](CN(C)C(C)=O)O3)c1	/	/	/	/	-23[16.7 µM]	/	/
COc1ccc(S(=O)(=O)Nc2ccc3c(c2)CC(=O)N([C@H](C)CO)C[C@H](C)[C@@H](CN(C)C(=O)Nc2ccccc2)O3)cc1	/	/	/	/	6[16.7 µM]	/	/
CC(C)c1ccc(N2C(=O)C3C4C=CC(CC4)C3C2=O)cc1 (configuration not stated)	4	5	-9	0	8	/	/
